Only some compounds are listed: those with a hit (about 8.9% of all), similar ones and a draw of the others.
ALDH1A1 block: blocks purified human ALDH1A1 activity; P00352; Purified ALDH1A1, NADH fluorescence, propionaldehyde substrate; Potency, µM (doses to about 75.3 µM), inactives show at the highest dose activity, negative = inhibition, hits mostly inhibitors; 220,000 compounds, 7.3% hits; active = well fitted inhibition curve with a large enough effect, not every such curve was filed as active; inconclusive = small, poorly fitted or top-dose-only effect, or another doubt; inactive = no such curve, though single readings can be large or run the other way;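 also: potency is read from the fitted curve at half-maximal effect; plate controls were no enzyme wells and a reference inhibitor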
HPGD block: inhibitors of human 15-hydroxyprostaglandin dehydrogenase (HPGD). purified HPGD, NADH fluorescence kinetic, PGE2 substrate. Potency, µM, for the others: top-dose activity change, negative = inhibition, actives largely listed as inhibitors. 150,000 compounds, 4.3% hits. AID 894; active = well fitted inhibition curve with a large enough effect, not every such curve was filed as active; inconclusive = small, poorly fitted or top-dose-only effect, or another doubt; inactive = no such curve, though single readings can be large or run the other way; also: potency is read from the fitted curve at half-maximal effect
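20 nM HPGD preincubated 15 min at room temperature with compound in 50 mM Tris-HCl pH 8, 0.01% Tween 20. Started with 1 mM NAD+ and 30 uM prostaglandin E2; NADH fluorescence (360/450 nm) read 5 times over 30-s intervals, last minus first.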
IMPase inh: IMPase inhibition in cells; CHO-M1 cells, IP1 accumulation, HTRF TR-FRET ratio; inhibition (IP1 accumulation), % at 46.1 µM; 120,000 tested, under 10 active; active = well fitted curve in the direction sought with a large enough effect in the signal ratio, not every such curve was filed as active; inconclusive = small, poorly fitted or top-dose-only effect, or a change in a side signal; inactive = no such curve, though single readings can be large or run the other way; the % refers to the signal ratio;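 also: cells stimulated with carbachol in lithium chloride buffer; plate controls were DMSO basal wells for no effect and reference inhibitor wells for full effect; higher means more IMPase inhibition seen as more IP1 and lower FRET ratio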
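CHO-M1, 2000 cells/well, cultured 16–30 h; cpd up to 46 uM; carbachol (50 uM solution, stimulation buffer w/ 50 mM LiCl, pH 7.4), 30 min 37C; IP-One TR-FRET, 10 min RT; Ex 320/Em 665, 620; Hill-fit AC50.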
12-hLO inh: blocks human 12-lipoxygenase activity; P18054; purified 12-hLO, xylenol orange hydroperoxide absorbance; Potency, µM (highest dose often 57.1 µM), for inactives: top-dose activity change, negative = inhibition, hits mostly inhibitors; 150,000 compounds, 0.12% hits; AID 1452; also: potency is read from the fitted curve at half-maximal effect; nearly all actives have a fitted effect of over 55% in size
Target sequence (P18054 whole entry, looked up): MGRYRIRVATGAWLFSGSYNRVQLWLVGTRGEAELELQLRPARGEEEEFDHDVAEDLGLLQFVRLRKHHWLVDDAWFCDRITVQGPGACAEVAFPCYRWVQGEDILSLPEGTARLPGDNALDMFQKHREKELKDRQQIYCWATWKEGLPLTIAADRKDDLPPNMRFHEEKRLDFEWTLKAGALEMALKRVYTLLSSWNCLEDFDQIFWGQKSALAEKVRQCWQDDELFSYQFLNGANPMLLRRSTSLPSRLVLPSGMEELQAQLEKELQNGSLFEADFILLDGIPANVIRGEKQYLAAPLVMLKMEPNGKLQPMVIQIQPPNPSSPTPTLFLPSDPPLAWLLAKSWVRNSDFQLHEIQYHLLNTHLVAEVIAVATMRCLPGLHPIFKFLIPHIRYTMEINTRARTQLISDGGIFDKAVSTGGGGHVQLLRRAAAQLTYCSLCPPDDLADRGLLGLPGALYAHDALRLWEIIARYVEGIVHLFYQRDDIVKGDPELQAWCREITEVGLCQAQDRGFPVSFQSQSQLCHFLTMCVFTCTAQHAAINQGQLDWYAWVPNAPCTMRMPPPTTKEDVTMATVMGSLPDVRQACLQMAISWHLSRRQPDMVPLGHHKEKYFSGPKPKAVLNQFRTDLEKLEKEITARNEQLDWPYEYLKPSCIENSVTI
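Xylenol orange chromogenic assay: hydroperoxide from 12hLO oxidises Fe(II), giving red-shifted Fe(III)-XO absorbance. Conditions: 150 nM enzyme, 40 uM arachidonic acid, 25 mM Hepes pH 7.0, 0.01% Triton X-100, 30 min, room temperature.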
IMPase Li inh: IMPase inhibition in cells with lithium potentiation; Potency, µM (titrated, usually from 59.4 µM), for inactives: at the highest dose activity, negative = IMPase inhibition, hits mostly inhibitors; 210,000 compounds, 0.35% hits; CHO-M1 cells, IP1 TR-FRET (IP-One), carbachol + lithium;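 also: IP1 builds up when IMPase is blocked and the TR-FRET signal falls; potency is read from the fitted curve at half-maximal effect; plate controls were basal vehicle for no effect and high inhibitor control for full effect; nearly all actives have a fitted effect of over 50% in size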
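Lithium-sensitised IP1 accumulation assay; M1-expressing CHO cells treated 30 min at 37C with compound. Competitive antibody detection by time-resolved FRET followed a 10 min room-temperature lysis step.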
NPSR antag: antagonists of human neuropeptide S receptor cAMP signaling; CHO-NPSR cells, cAMP TR-FRET, antagonist mode; Potency, µM (series often up to 38.3 µM), without a hit: top-dose activity change, negative = inhibition, actives largely listed as inhibitors; 220,000 compounds, 1% hits; AID 1461; also: potency is read from the fitted curve at half-maximal effect; nearly all actives have a fitted effect of over 50% in size
* hit, by the source's call; ? = inconclusive; nt = no result given; [ ] = another dose, or the depositor's remark. Unless noted, calls follow the shape of the dose curve; as a rule, active = well fitted curve in the direction sought with a large enough effect; inconclusive = small, poorly fitted or top-dose-only effect, or another doubt; inactive = no such curve, though single readings can be large; an effect the other way counts as inactive or inconclusive. Unless noted, % is scaled to controls: 0 for no effect and ±100 for the full control effect.

SMILES | ALDH1A1 block | HPGD block | IMPase inh | 12-hLO inh | IMPase Li inh | NPSR antag
O=C(O)CCCC(=O)Nc1ccc(C(=O)N2CCCCC2)cc1 | 9% | 2.2µM* | 13 | -3% | -10%[38.3 µM] | -11%[46.1 µM]
CCCCNC(=O)C1CC(=O)N(CCC(C)C)C1 (centres undefined) | -2% | -6% | 0 | -6% | -3%[38.3 µM] | -6%[46.1 µM]
O=C(NC1(O)C(=O)c2ccccc2C1=O)c1c(Cl)cccc1Cl | nt | nt | nt | nt | nt | 3%
CN(CC(=O)Nc1ccc(N2CCOCC2)cc1)Cc1c(O)ccc2ccccc12 | 3.5µM* | nt | nt | nt | 3% | -6%
CCN(CC)c1ccc(NC(=S)Nc2ccc(F)cc2)cc1 | 11µM* | nt | nt | nt | 4% | -11%
CCn1c(SCC(=O)NNC(=O)c2ccc(OC)cc2)nnc1-c1ccco1 | -10% | nt | nt | nt | 17% | 0%
Cc1cccc(/C=C/c2ccccc2)n1 | 8% | -5% | nt | nt | 10% | ?
COc1ccc(S(=O)(=O)N(CC(=O)O)Cc2ccccc2)cc1OC | -31% | -14% | -1 | -3% | nt | -2%[46.1 µM]
Cc1cccc(N/C(N)=N/c2nc(C)cc(=O)[nH]2)c1 | -2% | nt | nt | nt | -5% | -25%
Cn1c(=O)c(-c2ccc(Cl)cc2)nc2cnc(Oc3ccccc3)nc21 | ? | -8% | nt | 1% | 11µM* | nt
NS(=O)(=O)c1ccc(O)c(NC(=O)c2ccc([N+](=O)[O-])o2)c1 | 2.5µM* | nt | nt | nt | nt | 12%
Cc1cc(N/N=C/c2cccc(Br)c2)nc2ccccc12 | -10% | -15% | nt | 2% | 15% | -49%
Cc1ccc(SC(C)C(=O)NCc2ccncc2)cc1 (centres undefined) | -3% | nt | nt | nt | 20% | 2%
O=S(=O)(NC1CCCCC1Sc1ncccn1)c1ccc(Cl)cc1 (centres undefined) | ? | -7% | 8 | 3% | 9% | -17%[46.1 µM]
CCCOc1ccc(C(O)(CCC)CCN2CCCCC2)cc1 (centres undefined) | 25µM* | -10% | 0 | 6% | 29% | 20%[46.1 µM]
Cc1ccc(S(=O)(=O)N2CCCCC2C(=O)O)cc1 (centres undefined) | ? | nt | nt | nt | -6% | -4%
Cc1ccc(N2CCN(C(=O)N3CCOCC3)CC2)cc1C | 0% | nt | nt | nt | -3% | -7%
O=C1c2ccccc2C(=O)N1CCCCN(C(=O)c1ccc([N+](=O)[O-])cc1)c1ccc(Cl)cc1 | 1.6µM* | -6% | 2 | -12% | 12%[38.3 µM] | ?
Cc1ccccc1CSCCNC(=O)CCSc1ccccc1 | 7.1µM* | 10µM* | -12 | -6% | -10%[38.3 µM] | -13%[46.1 µM]
Cc1sc2nc(SCC(N)=O)n(-c3ccccc3)c(=O)c2c1C | 18µM* | nt | nt | nt | 3% | 0%
Cc1cccc(CNc2ccnc(-c3cccc(C#N)c3)n2)c1 | ? | nt | nt | nt | 15% | nt
CCOC(=O)c1cnc2ccc(C(=O)OC)cc2c1Nc1cccc(C(=O)O)c1 | ? | nt | nt | nt | 9% | 0%
COC(=O)c1c(NC(=O)CN2CCN(c3ccccc3Cl)CC2)sc(C)c1C | 3.5µM* | -23% | -10 | -4% | 14% | -31%
CNC(=O)c1[nH]cnc1C(=O)Nc1ccc(C)cc1 | -9% | -10% | 10 | -2% | 2% | -12%[46.1 µM]
Cc1cc(C)c(NC(=O)C2CSCCS2)c(C)c1 (centres undefined) | -4% | 22µM* | nt | -2% | -2% | 1%[46.1 µM]
SMILES | ALDH1A1 block | HPGD block | IMPase inh | 12-hLO inh | IMPase Li inh | NPSR antag
Cc1ccc(-n2c(N)c(-c3nc4ccccc4n3C)sc2=S)cc1 | 3.5µM* | 6.3µM* | 0 | 4% | 31%[38.3 µM] | -19%[46.1 µM]
Cc1c(C(=O)N2CCC(Cc3ccccc3)CC2)sc2ncnc(N3CCC(C)CC3)c12 | -7% | nt | nt | nt | 11% | -59%
O=C(NCc1ccco1)c1ccccc1Br | 9% | 2µM* | -7 | 1% | -4%[38.3 µM] | -9%[46.1 µM]
COc1ccc(CNC(=O)c2cnc(C)cn2)cc1 | ? | 25µM* | -2 | 9% | 8%[38.3 µM] | -13%[46.1 µM]
COC(=O)c1c(C)[nH]c(C(=O)/C=C/c2ccccc2Cl)c1C | nt | nt | nt | nt | nt | -20%
COc1ccc2c(c1)Cc1sc(NC(=O)c3cccc(F)c3)nc1-2 | nt | nt | -4 | nt | nt | nt
C=CCn1c(SCc2nc3sc(C(=O)O)c(C)c3c(=O)[nH]2)nnc1-c1ccc(C(C)(C)C)cc1 | 20µM* | nt | nt | nt | nt | 14%
C=CCN(CC=C)C(=S)Nc1ccc2nsnc2c1 | 11µM* | nt | nt | nt | -13% | -17%
O=C(Nc1ccccc1)N1CCc2scc[n+]2-c2ccccc21 | ? | -8% | nt | -4% | 11% | 4%
Cc1ccc(C(=O)/C=C/c2ccc(-c3ccc(C)cc3)o2)cc1 | 0.71µM* | 7.1µM* | nt | -25% | 6% | -51%
COc1ccc(S(=O)(=O)NCCC(=O)NCc2ccccc2)cc1 | 25µM* | nt | 5 | -6% | nt | -5%[46.1 µM]
CCOC(=O)C1(C)/C(=N/Nc2cccc(Cl)c2)C(=O)C(=O)N1c1ccccc1 (centres undefined) | ? | 32µM* | 8 | 3.2µM* | -7%[38.3 µM] | -12%[46.1 µM]
CC(=O)N1CCN(C(=S)c2ccc(Cl)cc2)CC1 | 18µM* | 25µM* | -5 | -4% | -6% | 24%
CC(=O)Oc1ccc(N2C(=O)CC(N3CCOCC3)C2=O)cc1 (centres undefined) | 32µM* | -5% | -5 | 0% | -21%[38.3 µM] | 3%[46.1 µM]
COc1cc(C(=S)N2CCCC2)cc(OC)c1OS(=O)(=O)c1ccc(NC(C)=O)cc1 | ? | 22µM* | nt | -1% | 3% | 1%
CC(=O)Nc1ccc(N/C=C/C(=O)c2ccco2)cc1 | 4.5µM* | 25µM* | 3 | -10% | 11%[38.3 µM] | 2%[46.1 µM]
CC(C)CC(=O)Nc1nc2ccc(S(=O)(=O)N3CCOCC3)cc2s1 | 3% | nt | ? | -5% | nt | -12%[46.1 µM]

Compound activity from PubChem BioAssay.
